The sample as a whole holds a higher share of hits than the screen did.
Pf Dd2 growth – inhibitors of Plasmodium falciparum Dd2 growth. P. falciparum Dd2 growth, SYBR Green, 72 h. Potency, µM (highest dose often 28.9 µM), most hits filed as inhibitors. actives 4.3% (n = 120,000). AID 1347417; active = well fitted inhibition curve with a large enough effect; also: nearly all actives have a fitted effect of over 65% in size
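Infected erythrocytes (Dd2, 0.3% parasitemia, 2.5% hematocrit final) are added to compound in RPMI-1640/Albumax II medium, grown 72 h at 37C in low oxygen, then lysed with saponin/Triton-X containing SYBR Green and read by fluorescence.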
Hits are given with their value; - = inactive; [ ] = remark or other dose.

SMILES | Pf Dd2 growth
NCCn1cc(C(=O)NCC(c2cccnc2)N2CCCCC2)nn1 (stereo not drawn) | -
O=C(Nc1ccccc1)N1CCC(Oc2ccccc2-c2nc(-c3ccccc3)no2)C1 (stereo not drawn) | -
O=C(c1ccc2[nH]ccc2c1)N1CCC(Cc2nncn2CC2CC2)C1 (stereo not drawn) | -
c1ccc(CN2CCc3c(sc4ncnc(N5CCOCC5)c34)C2)cc1 | 7.9µM
COC[C@@H]1CN(C(=O)COc2ccc(Cl)cc2C)C[C@H]1C(N)=O | -
Cc1ccc(S(=O)(=O)c2nnn3c2nc(N2CCCC2)c2sccc23)cc1C | -
O=C1[C@@H]2C[C@@H](CN2Cc2ccnc3ccccc23)Oc2ccccc2N1CC1CC1 | -
Cc1cccc(Nc2nc(-c3ccccc3)nc3ccccc23)c1 | -
CCC(=O)NC(C)C(=O)N1CCn2nc(Cc3ccccc3)cc2C1 (stereo not drawn) | -
O=C(c1ccc(F)cc1Cl)N1CCc2c(nc3cc[nH]n3c2=O)C1 | -
NS(=O)(=O)CCCC(=O)N1CCCC(CCc2ccccc2F)C1 (stereo not drawn) | -
COc1ccc(-n2cc(-c3ccccc3)c3c(SC(C)C(C)=O)ncnc32)cc1 (stereo not drawn) | -
O=C(Nc1cccc(Cl)c1Cl)c1ccc2c(c1)N(Cc1cccc(Cl)c1)C(=O)c1ccccc1S2(=O)=O | 5.6µM
O=C(Cn1ncc2c3ccccc3n(Cc3ccc(Cl)cc3)c2c1=O)NCc1ccccn1 | -
Cc1ccc(Cn2cc(-c3ccncc3)cc2C(=O)N2CCN(C)CC2)cc1 | 6.31µM
Cc1nn(CC(=O)NC2CCCCCC2)c(=O)c2nc(C(C)C)sc12 | -
CCCCCN1C(C(=O)c2ccccc2)=C(NC(=O)c2ccc(OC)c(OC)c2)c2ccccc2S1(=O)=O | -
CC(C)NC(=O)NC[C@H]1C[C@@H]2CCN1C[C@@H]2CN1CCN(C)CC1 | -
COc1ccc(C2(C(=O)N3CCCCCCNC(=O)[C@@H]4CCCC[C@@H]43)CC2)cc1 | -
O=C1NCCCCCCN(C(=O)c2cnccn2)[C@H]2C[C@H](C(=O)N3CCc4ccccc4C3)C[C@@H]12 | -
CCCN1C(=O)CC[C@H]2CN(C(=O)Cc3cnc(C)[nH]c3=O)CC[C@H]21 | -
Cc1ccc(-c2nc3n(n2)C(c2ccccc2C)C=C(c2ccc(Cl)cc2)N3)cc1 (stereo not drawn) | 5µM
Cc1ccc(NC(=O)c2nc(S(C)(=O)=O)ncc2N(Cc2ccc(C(C)(C)C)cc2)Cc2ccco2)cc1C | 7.1µM
CC(C)OCc1cc(CN2CCN(c3cccc(C(F)(F)F)c3)CC2)c(O)c2ncccc12 | 1.4µM
Cc1cccc(CSc2nc3cccnc3n2Cc2ccc(C(=O)NCc3cccs3)cc2)c1 | -
SMILES | Pf Dd2 growth
CNC(=O)c1cc(S(=O)(=O)N[C@H]2[C@H]3CCO[C@H]3[C@@H]2N(C)C)cs1 | -
COc1cccc(-c2cc(C3CCN(C(=O)Nc4ccccc4F)CC3)[nH]n2)c1 | -
CC1=C[C@@H](CN2CCC(CO)CC2)[C@H](C(C)C)C[C@H]1Cc1nnc(-c2ccc([N+](=O)[O-])cc2)o1 | 3.5µM
COC[C@@H]1CN(C(=O)c2cccc(Cl)c2)C[C@H]1C(N)=O | -
COC(=O)[C@@H]1Cc2c([nH]c3ccccc23)[C@H]2C[C@@H](N3CCCCC3)C[C@@H](c3ccccc3F)N21 | 4µM
Cc1ccccc1-n1ncc(C(C)NC(=O)c2ccsc2)c1C (stereo not drawn) | -
COc1ccc(-c2nc(C)nc3c2CCN(C(=O)c2ccccc2OC)CC3)cc1 | -
CCOc1ccc(NC(=O)c2ccc(-c3ccccc3)s2)cc1 | -
O=C(Cn1cc(S(=O)(=O)Cc2ccccc2Cl)c2ccccc21)NCc1ccccc1Cl | -
O=C(NCCc1nc2ccccc2n1Cc1ccc(Cl)cc1Cl)c1ccco1 | 11.2µM
CCc1cccc(NC(=O)CN2CCCN(Cc3cccc(C)c3)S2(=O)=O)c1 | -
COc1ccc2nc([C@H]3CCN(C4CCN(C(C)=O)CC4)C3)[nH]c2c1 | -
CC(C)S(=O)(=O)CCNc1nccc(-c2cccnc2)n1 | -
CCOc1ccccc1NC(=O)c1cc2n(n1)CC(c1ccc(Cl)cc1)OC2 (stereo not drawn) | -
CN(C)[C@@H]1C[C@H](Cn2cc(C3CC3)nn2)[C@@H](O)[C@H]1O | -
CCNc1ncnc2sc3c(c12)CCN(Cc1ccncc1)C3 | 12.6µM
CC1CCC2(CC1)OCC(C(=O)NC1CC1)N2C(=O)c1ccccc1F (stereo not drawn) | -
O=C1CCCCCN1C1CCN(Cc2ccsc2)CC1 | 7.1µM
FC(F)Oc1ccccc1CN1CCCC12CCN(c1ncccn1)CC2 | -
CCOC(=O)c1cnc2c(C)c(Cl)ccc2c1NCCc1ccccc1 | -
CC(=O)NC1(C)CCN(Cc2cnc(-c3ccccc3)s2)CC1 | -
CCOC(=O)C1CCN(C(=O)c2cc3sc(C)cc3n2C)CC1 | -
CN(C)c1ccc(NC(=O)Cn2cc(S(=O)(=O)Cc3cccc(Cl)c3)c3ccccc32)cc1 | -
CCOc1ccc(-c2[nH]ncc2CN)cc1 | -
